The values below come from PubChem BioAssay AID1851 (National Center for Advancing Translational Sciences (NCATS), 2009).

Several values for one entry are separate records, joined by “and”; a condition that tells them apart may be missing. Equal values may be shown once. Among all 16,000 compounds or so, about 5,700 (36%) were called active. Not shown: some 24% with an inconclusive outcome. The call rests on the fitted dose curve; in most records, active means well fitted curve in the direction sought with a large enough effect; inconclusive means small, poorly fitted or top-dose-only effect, or effect the other way; inactive means no such curve, though single readings can be large or run the other way. The list shows a part of the results.
On the % scale 0 is the no-effect control and ±100 the full control effect.

In the test the target is Cytochrome P450 1A2 (Homo sapiens) (UniProt P05177). As to the kind of experiment: Cytochrome panel assay with activity outcomes. To be noted: recombinant CYP, pro-luciferin dealkylation, luminescence, p450-cyp1a2; series mostly up to 57.1 µM.
Sequence of Cytochrome P450 1A2 (Homo sapiens) (P05177 whole entry, looked up): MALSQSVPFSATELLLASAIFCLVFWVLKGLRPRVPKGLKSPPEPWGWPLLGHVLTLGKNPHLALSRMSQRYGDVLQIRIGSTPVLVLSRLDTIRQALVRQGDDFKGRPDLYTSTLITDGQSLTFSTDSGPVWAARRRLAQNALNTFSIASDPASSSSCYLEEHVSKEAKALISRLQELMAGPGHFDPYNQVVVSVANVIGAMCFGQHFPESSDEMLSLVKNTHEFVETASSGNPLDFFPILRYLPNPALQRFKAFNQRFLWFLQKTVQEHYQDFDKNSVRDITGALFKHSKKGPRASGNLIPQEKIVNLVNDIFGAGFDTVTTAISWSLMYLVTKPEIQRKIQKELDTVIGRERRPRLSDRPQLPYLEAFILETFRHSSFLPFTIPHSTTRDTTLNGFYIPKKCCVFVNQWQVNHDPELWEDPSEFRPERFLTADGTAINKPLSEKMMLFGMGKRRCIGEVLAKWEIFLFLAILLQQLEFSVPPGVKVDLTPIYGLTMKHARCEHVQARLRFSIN
Consider `C[C@H](c1ccccc1)N1C(=O)[C@H]2[C@@H]3[C@H](O)[C@H](O)CC(=O)[C@H]3CC[C@H]2C1=O`, for which the activity, negative = inhibition is -6.45% [at 11.4 µM] (inactive).

Consider `Nc1nc(-c2cccc([N+](=O)[O-])c2)cc(-c2cc(-c3cccc([N+](=O)[O-])c3)nc(N)n2)n1`, for which the activity, negative = inhibition was 0.313% [at 2.29 µM] (inactive).

Usually AC50 stands for the concentration giving half of the maximal activity seen. Regarding `Cn1c(CN2CCOCC2)nnc1SCc1ccccc1`, the AC50 result was “inactive”.

For `COC(=O)C1=C(C)C(c2ccc(OC)cc2)NC(=S)N1` (configuration not stated), the AC50 result is “inactive”.

Regarding `COc1ccc(CN(CCC#N)C(=S)NC(=O)c2ccccc2)cc1`, the AC50 is 5.01 µM (active).

As for `CCCCOc1cc(C[C@@H]2CNC(=O)N2)ccc1OC`, the AC50 is 10 µM (active).

Take `Cc1ccc(OCC(=O)NNC(=O)CCc2ccccc2)cc1`: the AC50 entry is “inactive”.

Regarding `CC(C)c1cc(C(F)(F)F)nc(NNc2nc(C(C)C)cc(C(F)(F)F)n2)n1`, the activity, negative = inhibition was -41.5% [at 11.4 µM] (inactive).

`COc1ccc(CN(C(=O)Cc2cccs2)C(C(=O)NC2CCCC2)c2ccncc2)cc1` (configuration not stated): the AC50 entry is “inactive”.

Take `COc1ccc(CCNc2nc(-c3cccnc3)cs2)cc1OC`: the AC50 was 0.355 µM (active).

Consider `Cc1cc2ccccn2c1C(=O)c1nc(N2CCOCC2)ncc1Cl`, for which the concentration at half-maximal activity (AC50) was 15.8 µM (active).

Turning to `Cc1cccc(C2NC(=O)c3c(sc(C)c3C)N2)c1O` (configuration not stated), the AC50 is 3.55 µM (active).

Consider `O=[N+]([O-])c1ccc(/C=N/N/C(=N/c2ccccn2)c2ccccn2)cc1`, for which the concentration at half-maximal activity (AC50) is 12.6 µM (active).

Consider `CC(=O)Nc1c(C)nn(-c2ccc(C)c(C)c2)c1C`, for which the AC50 was 14.1 µM (active).

With `c1ccc(C2OCC3(CO2)COC(c2ccccc2)OC3)cc1` (configuration not stated), the AC50 result was “inactive”.

In the case of `Cc1ccc(C(=O)NCc2ccc(N3CCN(C(=O)OC(C)(C)C)CC3)cc2)cc1`, the AC50 entry is “inactive”.

As for `CCc1ccc(-c2ccc(C(=O)C(F)(F)F)[nH]2)cc1`, the AC50 was 1.12 µM (active).

As for `c1cncc(-c2cncnc2NCc2cccs2)c1`, the AC50 was 0.316 µM (active).

`NCCCCCC(=O)O`: the AC50 entry is “inactive”.

Consider `C[N+]1(C)CCC(OC(=O)C(c2ccccc2)c2ccccc2)CC1`, for which the AC50 result is “inactive”.

As to `COc1ccc(C(C(=O)NCc2ccccc2)N(Cc2cccs2)C(=O)c2cnccn2)cc1` (configuration not stated), the AC50 entry was “inactive”.

Consider `CC(=O)NCCNc1ncnc2ccc(-c3ccoc3)cc12`, for which the AC50 is 12.6 µM (active).

With `Cc1cc(C)n(-c2nnc(C)n2/N=C/c2ccccc2OCc2ccccc2Cl)n1`, the concentration at half-maximal activity (AC50) is 2 µM (active).

Regarding `CCC(=O)NNc1cc(=O)c2c(=O)n(C)c(=O)n(C)c2[nH]1`, the AC50 was 2.82 µM (active).

As to `O/N=C/c1ccccc1OCc1ccc(Cl)cc1`, the half-maximal activity concentration (AC50) was 2.24 µM (active).

With `Fc1nc(N2CCCC2)c(F)c(Oc2ccccc2Oc2c(F)c(F)nc(N3CCCC3)c2F)c1F`, the AC50 entry is “inactive”.

Turning to `CN1CCC(=C2c3ccccc3C=Cc3ccccc32)CC1`, the AC50 entry was “inactive”.

For `COc1ccc(-n2ccnc2SCC(=O)Nc2ccc(OC)cc2OC)cc1`, the concentration at half-maximal activity (AC50) is 6.31 µM (active).

As to `COc1ccc(COC(=O)N/N=C2/C[C@@H](O)[C@@H](O)[C@@H]3[C@@H]4C(=O)N(c5cccc(Oc6ccccc6)c5)C(=O)[C@H]4CC[C@@H]23)cc1`, the activity, negative = inhibition is -36.2% [at 11.4 µM] (inactive).

Regarding `COc1ccc(CNCCc2ccccc2)cc1OCC(N)=O`, the AC50 entry is “inactive”.

Regarding `CCn1ccc(C(=O)Oc2ccc(Cl)cc2)n1`, the AC50 was 14.1 µM (active).

In the case of `Cc1ccccc1S(=O)(=O)Oc1ccccc1C(=O)Oc1ccccc1`, the concentration at half-maximal activity (AC50) is 3.55 µM (active).

As to `Cc1ccc2ccccc2c1CSc1nc(N)nc2c1ncn2CC(C)C`, the activity, negative = inhibition is -20.8% [at 2.29 µM] (inactive).

For `C[C@@H]1C(=O)N(C)C(=O)c2nc[nH]c21`, the AC50 result is “inactive”.

Regarding `COc1ccccc1CNc1cc(-c2ccccc2OC)ncn1`, the AC50 is 2.51 µM (active).

In the case of `CC#CCOC(=O)c1c(C)nc2sc3c(c2c1N)CC[C@@H](O)C3`, the AC50 is 0.0251 µM (active).

`O=C1C2C3C=CC(C3)C2C(=O)N1/N=C/c1cn(Cc2ccccc2)c2ccccc12` (configuration not stated): the AC50 is 15.8 µM (active).

For the compound `C=C1C(=O)O[C@@H]2[C@@H]1CC/C(C)=C\CC[C@@]1(C)O[C@H]21`, the AC50 result is “inactive”.

For the compound `Cc1cccc(NC(=O)C23CCC(C)(C2Br)C3(C)C)c1` (configuration not stated), the concentration at half-maximal activity (AC50) is 15.8 µM (active).

Consider `COc1ccc(CCNC(=O)c2nnn(CC(=O)Nc3ccccc3C)c2N)cc1OC`, for which the AC50 result is “inactive”.

With `O=C(O)Cc1ccc(O)c(O)c1`, the AC50 entry is “inactive”.

Consider `CCOc1ccc(C(=O)Nc2cnn(Cc3ccc(Cl)c(Cl)c3)c2)cc1`, for which the AC50 was 10 µM (active).

On to `CCC(=O)OCC(=O)[C@@]1(OC(=O)CC)[C@H](C)C[C@@H]2[C@H]3CCC4=CC(=O)C=C[C@]4(C)[C@]3(Cl)[C@@H](O)C[C@@]21C`, for which the activity, negative = inhibition was -7.99% [at 25.6 µM] (inactive).

Take `C[C@@](N)(Cc1ccc(O)cc1)C(=O)O`: the AC50 entry was “inactive”.

On to `C[C@@H](CS(=O)(=O)Cc1ccccc1)C(N)=O`, for which the activity, negative = inhibition was -13.3% [at 11.4 µM] (inactive).

Regarding `O=C(c1ccncc1)N1CCC[C@@]2(CCN(c3ncccn3)C2)C1`, the AC50 entry is “inactive”.

As to `COc1cccc(CN2C(=O)N(C(C)C)C(N(O)C(=O)NC(C)C)C2(C)C)c1OC` (configuration not stated), the AC50 entry is “inactive”.

In the case of `COC(=O)N1CCC2(CC1)CN(c1ccncc1)C2`, the AC50 result was “inactive”.

For the compound `COc1ccc2[nH]cc(CCNc3ccnc(-c4ccccc4C)n3)c2c1`, the AC50 was 0.316 µM (active).

For `COc1ccc(NC(=O)C2CCN(C(=O)c3cccs3)CC2)c(OC)c1`, the AC50 result is “inactive”.

In the case of `O=C(c1ccco1)N1CCN(C(=O)c2nn3cccnc3c2Cl)CC1`, the AC50 result is “inactive”.

Take `Cn1c(Oc2ccccc2)c(C=O)c2ccccc21`: the AC50 was 7.08 µM (active).

`CCNc1ncc2nc(-c3cc(F)cc(F)c3)c(=O)n(CCOC)c2n1`: the concentration at half-maximal activity (AC50) is 3.16 µM (active).

For `O=C(NCCNC[C@@H](O)COc1ccc(O)cc1)N1CCOCC1`, the AC50 result was “inactive”.

`C/C(=N\NC(=O)c1ccc(Br)cc1)c1ccccc1`: the concentration at half-maximal activity (AC50) was 1.41 µM (active).

With `CC(C)CNC(=O)CCCc1c[nH]c2ccccc12`, the AC50 is 14.1 µM (active).

`C[C@H](CN(C)C)C(=O)c1ccccc1C(=O)O`: the activity, negative = inhibition was -5.91% [at 11.4 µM] (inactive).

On to `CSc1nnc(-c2sccc2OCc2ccccc2)n1C`, for which the AC50 is 7.08 µM (active).

As for `COc1ccc(N=C2S/C(=C\c3ccc(C)s3)C(=O)N2CC(C)C)cc1`, the AC50 result was “inactive”.

As to `O=S(=O)(/N=C(/Nc1ccccn1)c1ccccc1)c1ccc(Cl)cc1`, the AC50 is 14.1 µM (active).

On to `NC(=O)c1ccc[n+](CC(=O)OCCC23CC4CC(CC(C4)C2)C3)c1`, for which the AC50 result is “inactive”.

As for `C=Cc1c(C)c2cc3nc(cc4[nH]c(cc5nc(cc1[nH]2)C(C)=C5CCC(=O)O)c(CCC(=O)OC)c4C)[C@@]1(C)C3=CC=C(C(=O)OC)[C@H]1C(=O)OC` (tested in a mixture with another compound), the AC50 was 3.98 µM (active).

For the compound `CCC(=O)Nc1ccc(/C(C)=N\NS(=O)(=O)c2ccc(C)cc2)cc1`, the AC50 was 25.1 µM (active).

In the case of `CC(C(=O)NCc1ccc2c(c1)OCO2)N1c2cccc3cccc(c23)S1(=O)=O` (configuration not stated), the AC50 was 1.78 µM (active).

`CC(=O)N1CCc2cc(Br)cc(S(=O)(=O)N3CCN(C(=O)c4ccco4)CC3)c21`: the AC50 entry is “inactive”.

Turning to `CCOC(=O)CSc1cc(CS(=O)c2ccc(Cl)cc2)nc(-c2ccccc2)n1` (configuration not stated), the half-maximal activity concentration (AC50) is 10 µM (active).

In the case of `O=[N+]([O-])c1cc(/C=N/N2CCN(C3c4ccccc4-c4ccccc43)CC2)ccc1Cl`, the AC50 entry was “inactive”.

Turning to `COc1cc2c(cc1OC)-c1cc3ccc(OC)c(OC)c3c[n+]1CC2`, the AC50 result was “inactive”.

On to `Cc1nn(C)c(Cl)c1NC(=O)OCc1ccc(F)cc1`, for which the concentration at half-maximal activity (AC50) was 14.1 µM (active).

For the compound `Cc1ccc(C(=O)NC(=S)Nc2cc(-c3nc4ccccc4s3)ccc2C)cc1`, the AC50 entry is “inactive”.

As to `O=C(CCCCC(=O)Nc1c(I)cc(I)c(C(=O)O)c1I)Nc1c(I)cc(I)c(C(=O)O)c1I`, the activity, negative = inhibition was -8.15% [at 25.6 µM] (inactive).

As to `COCCn1c(=O)c(-c2ccccc2)nc2cnc(OC)nc21`, the half-maximal activity concentration (AC50) was 1 µM (active).

In the case of `Cc1ccc2nc(NC(=O)CSc3nc4c(c(=O)n3C)SC(C)C4)sc2c1` (configuration not stated), the AC50 was 5.01 µM (active).

In the case of `Cc1c(C=NCCOCc2ccccc2)cnn1C`, the half-maximal activity concentration (AC50) was 17.8 µM (active).

In the case of `Cc1ccsc1/C=N/Nc1nc(Cl)c(Cl)cc1Cl`, the half-maximal activity concentration (AC50) was 2 µM (active).

As for `CCOC(=O)C(NC(C)=O)C(=O)O` (configuration not stated), the AC50 entry was “inactive”.

Consider `COCC(=O)N1CCC2(CC1)CN(C(=O)Nc1cccc(F)c1)C2`, for which the AC50 result was “inactive”.

As to `Cc1nc2nc[nH]n2c(=O)c1NC(=O)CC12CC3CC(CC(C3)C1)C2`, the AC50 result was “inactive”.

As for `CCN(CC)CC[n+]1ccc2c(C)c3[nH]c4ccccc4c3c(C)c2c1`, the AC50 is 2.51 µM (active).

With `C[C@@H]1Cc2ccccc2N1NC(=O)c1ccc(Cl)c(S(N)=O)c1` (some centres not stated), the AC50 entry is “inactive”.

For `FC(F)(F)c1ccccc1-c1ccc2ncnc(N3CCOCC3)c2c1`, the AC50 was 0.251 µM (active).

`C[C@H]1CN(S(=O)(=O)c2cccc3cnccc23)CCN1`: the AC50 entry was “inactive”.

As to `O=C(O)CS(=O)c1ccc2c3c(cccc13)C(=O)c1ccccc1-2` (configuration not stated), the concentration at half-maximal activity (AC50) is 0.0631 µM (active).

Regarding `CC[C@]1(c2ncc[nH]2)Cc2ccccc2O1`, the AC50 result is “inactive”.

Regarding `Cc1noc(C)c1-c1nccc(N(C)Cc2ccco2)n1`, the concentration at half-maximal activity (AC50) is 2 µM (active).

`O=C(Nc1ccc(N=Nc2ccccc2)cc1)c1ccc(Cl)cc1Cl`: the AC50 result is “inactive”.

`O=C(O)c1cccnc1SCC(=O)N1CCCCCC1`: the AC50 entry is “inactive”.

As to `O=S(=O)(c1ccccc1)N1CCC[C@@]2(CCN(C(c3ccccc3)c3ccccc3)C2)C1`, the AC50 result was “inactive”.

On to `COc1ccc(CNc2ccnc(-c3ccc(N(C)C)cc3)n2)c(OC)c1`, for which the AC50 is 3.16 µM (active).

`Cc1cccc(CNc2cc(-c3ccc(N(C)C)cc3)ncn2)c1`: the AC50 was 1 µM (active).

As for `CC(=O)NCCNc1ncnc2ccc(-c3ccc4c(c3)OCO4)cc12`, the AC50 is 0.501 µM (active).

On to `CN1CCN(CCC=C2c3ccccc3Sc3ccc(S(=O)(=O)N(C)C)cc32)CC1`, for which the AC50 entry is “inactive”.

With `Cn1c(=O)c(-c2cccc(C#N)c2)nc2cnc(Oc3ccccc3)nc21`, the AC50 was 1.58 µM (active).

Turning to `CC1(C)S[C@@H]2[C@H](NC(=O)[C@H](C(=O)O)c3ccsc3)C(=O)N2[C@H]1C(=O)O`, the AC50 entry was “inactive”.

In the case of `O=C1C[C@@H](O)[C@@H](O)[C@H]2[C@@H]3C(=O)N(C[C@@H]4CCCO4)C(=O)[C@@H]3CC[C@H]12`, the activity, negative = inhibition was -4.6% [at 11.4 µM] (inactive) and -8.21% [at 11.4 µM] (inactive).

As for `O=C(Nc1cccc(F)c1)N1CC2(CCN(C(=O)c3cc(C(F)(F)F)cc(C(F)(F)F)c3)CC2)C1`, the AC50 entry is “inactive”.

As to `Cc1ccc(S(=O)(=O)N2CCCC(C(=O)NCCCN3CCCCC3C)C2)cc1` (configuration not stated), the AC50 entry is “inactive”.
